Experiment [1] concerns Human papillomavirus type 1a protein E7 (residues 44-93). Briefly: small molecules binding HPV E7 44-93 – biochemical, small-molecule microarray, residues 44-93, 635 nm fluorescence, primary screen (AID 1108).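 Note: E7 fragment applied at 1 µg/mL in TBST for 1 h at 4 C; score combines spot fluorescence with its signal to noise ratio.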 The settings on record: fluorescence 635 nm, higher = more signal.
A short description of experiment [2]: hepatitis C replication reporter changes, two-sided – Huh7 cells, luciferase reporter, HCV replication inhibitor project, primary screen (AID 1109).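 Note: huh7 hepatoma cells harbouring a luciferase neomycin HCV replicon reporter; luciferase luminescence as measure of HCV replicon replication; test concentration not given here.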 The settings on record: Huh7 HCV replicon luciferase reporter, 48 h; higher = more signal.
In experiment [3] the target is Left-right determination factor 2 (Homo sapiens) (UniProt O00292). Briefly: small molecules binding LEFTY2 protein – biochemical, small-molecule microarray, 635 nm fluorescence scan, primary screen (AID 1110). The settings on record: higher = more signal.
Sequence of Left-right determination factor 2 (Homo sapiens) (O00292 whole entry, looked up): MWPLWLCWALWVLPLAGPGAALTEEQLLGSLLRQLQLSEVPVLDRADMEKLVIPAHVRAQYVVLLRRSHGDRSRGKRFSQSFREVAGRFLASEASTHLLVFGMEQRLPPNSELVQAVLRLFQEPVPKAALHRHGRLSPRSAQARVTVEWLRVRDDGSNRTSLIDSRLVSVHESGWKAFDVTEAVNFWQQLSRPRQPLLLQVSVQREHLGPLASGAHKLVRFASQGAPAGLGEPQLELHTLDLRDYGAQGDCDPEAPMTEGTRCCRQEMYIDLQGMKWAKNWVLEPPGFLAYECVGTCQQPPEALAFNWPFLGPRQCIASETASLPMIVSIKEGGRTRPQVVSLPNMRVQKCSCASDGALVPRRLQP
In experiment [4] the target is Calmodulin-1 (Homo sapiens) (UniProt P0DP23). Put plainly: small molecules binding calmodulin-1 with EGTA – biochemical, small-molecule microarray, Cy5-labelled CALM1, profiling panel (AID 1111).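 Note: labelled calmodulin applied in Tris saline Tween buffer holding calcium plus EGTA and DTT.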 The settings on record: Cy5-CALM1 binding fluorescence, higher = more signal.
Experiment [5] shares this target. Briefly: small molecules binding Ca-loaded calmodulin-1 – biochemical, small-molecule microarray, Cy5-labelled CALM1, plus calcium, artefact control for SMM control-protein annotation, profiling panel (AID 1112).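 Note: score merges spot fluorescence with signal to noise from triplicate slides.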 The settings on record: Cy5-CALM1 binding fluorescence, higher = more signal.
The nature of experiment [6]: probe aWnt5a binding to arrayed compounds – biochemical, biotinylated probe, 635/667 nm fluorescence, primary screen (AID 1113).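 Note: score merges 667 nm fluorescence intensity with signal-to-noise per printed feature.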 Particulars: small-molecule microarray, higher = more signal.
Experiment [7] is described as follows: probe aShh binding to arrayed compounds – biochemical, biotinylated probe, 635/667 nm fluorescence, primary screen (AID 1114).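 Note: probe is biotin-labelled aShh protein from a stem cell growth factor screen; measures binding of labelled protein to compounds printed on the slide; score merges feature fluorescence at 667 nm with signal-to-noise.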 The settings on record: small-molecule microarray, higher = more signal.
Experiment [8] in a line: probe aNog binding to arrayed compounds – biochemical, biotinylated probe, 635/667 nm fluorescence, primary screen (AID 1115).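 Note: probe is biotinylated aNog protein used at 0.15 µg/mL for 1 h at 4 C; z-score combines 667 nm fluorescence of each spot with its signal to noise.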 The settings on record: small-molecule microarray, higher = more signal.
The target in experiment [9] is Torsin-1A-interacting protein 1 (Homo sapiens) (UniProt Q5JTV8). Put plainly: compound microarray binding of lysate hLAP1 – cell lysate, small-molecule microarray, COS7 lysate, 635/667 nm fluorescence, primary screen (AID 1116). The settings on record: 635 nm fluorescence, higher = more signal.
Sequence of Torsin-1A-interacting protein 1 (Homo sapiens) (Q5JTV8 whole entry, looked up): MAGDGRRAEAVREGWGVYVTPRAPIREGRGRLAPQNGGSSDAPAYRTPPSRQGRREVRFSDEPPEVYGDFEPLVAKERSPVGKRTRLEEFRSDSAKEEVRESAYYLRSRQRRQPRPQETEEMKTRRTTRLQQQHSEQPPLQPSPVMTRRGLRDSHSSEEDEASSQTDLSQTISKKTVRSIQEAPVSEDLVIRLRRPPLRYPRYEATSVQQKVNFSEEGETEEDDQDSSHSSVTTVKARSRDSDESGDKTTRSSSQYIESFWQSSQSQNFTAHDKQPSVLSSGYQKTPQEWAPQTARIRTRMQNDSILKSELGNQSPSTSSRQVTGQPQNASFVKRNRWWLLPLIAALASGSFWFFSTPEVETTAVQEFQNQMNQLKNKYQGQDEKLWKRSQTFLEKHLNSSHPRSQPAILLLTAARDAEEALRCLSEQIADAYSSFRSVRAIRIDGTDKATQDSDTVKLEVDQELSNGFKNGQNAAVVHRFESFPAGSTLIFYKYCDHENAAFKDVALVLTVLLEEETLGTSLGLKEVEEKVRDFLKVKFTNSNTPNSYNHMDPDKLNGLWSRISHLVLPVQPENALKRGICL
The target of experiment [10] is Alpha-bungarotoxin (Bungarus multicinctus) (UniProt P60615). Briefly: compounds binding labelled alpha-BTX control protein – biochemical, small-molecule microarray, Alexa647 label, 635/667 nm fluorescence, artefact control for SMM control protein annotation, profiling panel (AID 1117). Particulars: alpha-BTX-A647 binding fluorescence, higher = more signal.
Sequence of Alpha-bungarotoxin (Bungarus multicinctus) (P60615 whole entry, looked up): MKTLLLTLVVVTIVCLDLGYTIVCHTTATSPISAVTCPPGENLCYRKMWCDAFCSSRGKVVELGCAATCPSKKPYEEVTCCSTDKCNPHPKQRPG

Consider `CCCNC(=O)OC[C@H]1O[C@H](CCON=C2C[C@@H](O)[C@@H](O)[C@@H]3[C@@H]4C(=O)N(CC)C(=O)[C@@H]4CC[C@@H]23)C=C[C@@H]1Oc1ccc(OC)cc1`, for which the composite z-score in experiment [1] was 0.938; in experiment [3], 0.928; in experiment [4], 0.0716; in [5], -0.795; in experiment [6], -0.141; in [7], 0.531. Also, the results for the composite z-score in experiment [8], in experiment [9] and in experiment [10] were 0.084, -0.0137 and 0.512, respectively. In addition, the z-score in experiment [2] is -1.33.

As for `O=C1C=C[C@@H](O)[C@@H]2[C@@H]3C(=O)N(Cc4ccccc4)C(=O)[C@@H]3CC[C@@H]12`, the composite z-score in [1] is 0.248; in experiment [3] it was 0.527; in experiment [4], -0.133; in experiment [5], -0.457; in experiment [6] it was -0.0758; in experiment [7] it was -0.283. The composite z-score in [8] was -0.213; in [9], 0.476; in [10], 0.332. The z-score in [2] amounted to 0.493.

Turning to `CCOC(=O)CCN1C(=O)[C@H]2[C@H]3[C@H](O)[C@H](O)CC(=NNC(=O)OCc4ccccc4)[C@H]3CC[C@H]2C1=O`, the composite z-score in [1] was -0.994; in experiment [3], 0.863; in experiment [4], -1.01; in experiment [5], -1.23; in experiment [6], -0.0045; in experiment [7], -0.138. Also, the figures for the composite z-score in experiment [8], in experiment [9] and in experiment [10] were -0.0091, 0.264 and -0.245, respectively. Further, in experiment [2], the z-score was found to be 0.283.

On to `CO[C@@H]1C=CCC(=O)N[C@@H](C)C(=O)OC[C@@H](NS(=O)(=O)c2ccc(C)cc2)[C@H](C)C=CCC(=O)OC[C@H]1C`, for which the composite z-score in [1] is -0.844; in [3], 0.957; in [4] it was -0.062; in [5], -0.417; in experiment [6] it was -0.18; in [7], 0.0442. Moreover, the results for the composite z-score in [8], in experiment [9] and in experiment [10] were -0.0116, -0.159 and -0.135, respectively. In [2], this compound showed a z-score of 0.46.

With `COC(=O)CC=C[C@@H](C)[C@@H](C=NOC[C@@H](C)[C@H](OCc1ccccc1)C(C)C)NS(=O)(=O)c1ccc(C)cc1`, the composite z-score was -0.482 in [1]; 0.21 in experiment [3]; -1.51 in experiment [4]; -1.26 in [5]; -0.148 in experiment [6]; -0.0977 in experiment [7]. For the same compound, the composite z-score in experiment [8] was -0.541; in experiment [9] it was 0.161; in [10], -1.25. This compound also gave a z-score in [2] of -1.44.

Consider `COC(=O)C1=C(C)N(Cc2ccccc2)C2=C3C(=O)OCC[C@@H]3[C@@](O)(C(=O)OC)C(=O)N2[C@@H]1c1ccccc1`, for which the composite z-score in experiment [1] was -0.0816; in experiment [3] it was 0.528; in experiment [4] it was -0.0583; in experiment [5] it was -0.689; in experiment [6], -0.13; in experiment [7] it was 0.0278. Also, the results for the composite z-score in [8], in experiment [9] and in experiment [10] were -0.189, -0.207 and 0.415, respectively. In experiment [2], this compound yielded a z-score of 0.935.

Consider `CC(CCN1CCc2nc(-c3ccccc3)c(-c3ccccc3)cc2C1)=NOC(C)CN1CCCc2nc(C)c(C)cc21` (stereo not given), for which the composite z-score was 1.39 in experiment [1]; 0.848 in experiment [3]; 0.637 in experiment [4]; -0.0431 in experiment [5]; 0.0017 in experiment [6]; 0.267 in experiment [7]. Moreover, the composite z-score in [8] came to 0.378; in experiment [9] it was 0.825; in experiment [10] it was 1.03. The compound further had a z-score in experiment [2] of -3.08.

On to `CC(CCN1CCCc2nc(C)c(C)cc21)=NO[C@H](C)c1cn([C@@H]2COC[C@H]2O)nn1`, for which the composite z-score in experiment [1] is 0.839; in [3] it was 0.831; in [4], -0.253; in experiment [5], -0.718; in experiment [6], -0.0478; in [7] it was 0.0611. Moreover, the figures for the composite z-score in [8], in experiment [9] and in experiment [10] were -0.158, 0.695 and 0.102, respectively. The same compound gave a z-score in [2] of 0.0504.

With `COC(=O)CC=C1c2ccccc2[C@H](OC)[C@H]1C`, the composite z-score was -0.887 in experiment [1]; 0.398 in experiment [3]; -0.452 in experiment [4]; -0.746 in experiment [5]; -0.0981 in [6]; -0.138 in experiment [7]. The results for the composite z-score in experiment [8], in experiment [9] and in [10] were -0.172, -0.035 and -0.545, respectively. The compound further gave a z-score in experiment [2] of -0.154.

As for `CC(C)=CCCC(C)=CCON=C1C[C@@H](O)[C@@H](O)[C@@H]2[C@@H]3C(=O)N(C4CCCCC4)C(=O)[C@@H]3CC[C@H]12`, the composite z-score in experiment [1] was 0.684; in experiment [3], 0.594; in experiment [4], -0.432; in experiment [5], -1.2; in experiment [6], -0.0425; in [7], -0.0904. Also, the composite z-score in experiment [8] was -0.341; in experiment [9] it was -0.0853; in experiment [10] it was 0.713. Moreover, the z-score in experiment [2] is -0.127.

Consider `CSCC[C@@H]1NC(=O)CC=C[C@@H](C)COC(=O)[C@H](C)COC1=O`, for which the composite z-score in experiment [1] was -1.63; in experiment [3] it was 1.71; in [4], -2.28; in experiment [5], -3.17; in [6] it was -0.286; in [7], -0.0035. Besides, the composite z-score was -0.321 in [8], 0.443 in experiment [9] and -1.96 in experiment [10]. The z-score in experiment [2] amounted to 0.894.

Consider `COC(=O)[C@H](C)NC(=O)CCC1CC(OC(=O)NCc2cccc3ccccc23)CC2(CCCC(COC(=O)NCc3cccc(C(F)(F)F)c3)O2)O1` (stereo not given in full), for which the composite z-score in experiment [1] was 1.32; in experiment [3], 0.925; in [4], 1.1; in experiment [5] it was 0.269; in experiment [6] it was -0.0384; in [7], -0.138. Further, the results for the composite z-score in [8], in experiment [9] and in [10] were -0.23, 0.208 and 0.292, respectively. Moreover, the z-score in [2] is -0.548.

Turning to `CCCNC(=O)OC[C@H]1O[C@H](CCON=C[C@@H](NS(=O)(=O)c2ccc(C)cc2)[C@H](C)C=CCC(=O)OC)C=C[C@@H]1Oc1ccc(OC)cc1`, the composite z-score in [1] is 0.186; in experiment [3] it was 0.65; in [4] it was -1.21; in experiment [5], -1; in experiment [6], -0.117; in [7], -0.138. Moreover, the composite z-score in experiment [8] is -0.0312; in [9], 0.247; in experiment [10], 0.0462. The z-score in [2] is -1.65.

Take `CCN1C(=O)[C@H]2[C@H]3[C@H](O)[C@H](O)CC(=NOC(C)CN4CCCc5nc(C)c(C)cc54)[C@@H]3CC[C@H]2C1=O` (stereo not given in full): the composite z-score in experiment [1] was 0.562; in [3] it was 0.803; in [4], -0.528; in experiment [5] it was -1.03; in [6], -0.0478; in experiment [7] it was 0.275. Also, the composite z-score in [8] was 0.182; in experiment [9], 0.304; in experiment [10], -0.0882. In experiment [2], this compound gave a z-score of -1.21.

Regarding `CCCCOC(OCCCC)C(O)CSc1ccc2ccccc2c1` (stereo not given), the composite z-score in experiment [1] was 0.711; in experiment [3], 0.64; in experiment [4], -0.24; in experiment [5], -0.19; in experiment [6], -0.0441; in experiment [7], 0.171. Further, the results for the composite z-score in experiment [8], in experiment [9] and in experiment [10] were -0.0281, 0.506 and 0.086, respectively. Further, in experiment [2], the z-score came out at 0.0395.

For `CCOC(=O)[C@H](Cc1ccccc1)NC(=O)CCC1CC(OC(=O)NCc2ccc3c(c2)OCO3)CC2(CCCC(COC(=O)NCCOC)O2)O1` (stereo not given in full), the composite z-score in [1] is 1.36; in experiment [3] it was 0.545; in experiment [4], 0.353; in [5], -0.194; in experiment [6], -0.124; in experiment [7] it was -0.153. The composite z-score was -0.0524 in [8], 0.609 in [9] and 0.591 in experiment [10]. The same compound gave a z-score in [2] of -1.08.

In the case of `CC(CCN1CCCCc2nc(C)c(C)cc21)=NO[C@H](C)c1cn([C@@H]2COC[C@H]2O)nn1`, the composite z-score is 0.421 in experiment [1]; 1.35 in experiment [3]; -0.197 in experiment [4]; -0.835 in [5]; -0.222 in [6]; -0.112 in experiment [7]. In addition, the composite z-score was -0.158 in [8], 0.337 in experiment [9] and 1.3 in [10]. The compound further gave a z-score in experiment [2] of -0.219.

Turning to `CCOC(=O)[C@H](CC(C)C)NC(=O)CCC1CC(OC(=O)NCCc2ccc(F)cc2)CC2(CCCC(COC(=O)NCc3cccc4ccccc34)O2)O1` (stereo not given in full), the composite z-score is 0.548 in experiment [1]; 0.824 in [3]; 0.239 in [4]; -0.364 in experiment [5]; -0.156 in experiment [6]; -0.237 in experiment [7]. Also, the results for the composite z-score in experiment [8], in experiment [9] and in experiment [10] were -0.497, 0.219 and 0.0466, respectively. The z-score in experiment [2] was -0.893.

(Values after PubChem BioAssay.)
